What all share (assay): NCI-60 one-dose screen, 48 h (100 = growth as untreated, 0 = no growth, -100 = all killed)
Holding throughout (conditions): 10 µM

Assay [1] deals with NCI-H23 lung.
The test system of assay [2] is NCI-H226 lung.
In assay [3] the test system is HOP-62 NSCLC.
Assay [4] has as its system NCI-H460 lung.
Assay [5] relates to NCI-H522 lung.
For assay [6], the system named is A549/ATCC NSCLC.
For assay [7], the system named is 786-0 renal.
The test system of assay [8] is COLO 205 colon.
For assay [9], the system named is DU-145 prostate.
Assay [10] concerns K-562 leukemia.
Assay [11] has as its system MDA-MB-231 breast.
In assay [12] the test system is RXF 393 renal.
For assay [13], the system named is SF-268 CNS.
In assay [14] the test system is SF-295 CNS.
The test system of assay [15] is SF-539 CNS.
In assay [16] the test system is UACC-257 melanoma.
Assay [17] concerns M14 melanoma.
The test system of assay [18] is HOP-92 NSCLC.
The test system of assay [19] is MALME-3M melanoma.

This is part of a sample that, as a whole, favours compounds with a hit. Of some 83,000 tested, about 20% had one in any assay.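 Each cell line was grown in a 96-well plate and treated with one concentration of compound for 48 hours. Values below 10 were considered active.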 Unmarked numbers belong to inactive results. Calls of active or inactive are those of the source.

In the case of `COc1ccc(C(=O)c2cc3c(OC)c(OC)c(OC)cc3[nH]2)cc1`, the growth was 32.3% in [1]; 86.5% in assay [2]; 77.8% in [3]; 16.8% in assay [4]; 25.4% in assay [5]; 36.6% in assay [6]. Also, the growth in assay [7] was 73.2%; in [8] it was 37.4%; in assay [9], 81.8%; in [10] it was 7.74% (active); in [11] it was 56.3%; in assay [12] it was 72%. Besides, the growth in [13] was 63.5%; in [14], 143%; in assay [15], 66.1%; in assay [16], 87.8%; in assay [17], 30.2%.

Turning to `CN(C)CCC1(c2ccccc2)CCN(C)C1=O` (stereo not drawn), the growth in assay [1] is 103%; in assay [2] it was 95.7%; in assay [3] it was 96.9%; in assay [18], 123%; in assay [5], 86.4%; in assay [6] it was 105%. Further, the growth in assay [7] was 109%; in assay [8], 105%; in assay [9] it was 107%; in assay [10], 95.2%; in [19], 94.8%; in assay [11] it was 114%. The growth in [12] is 96.1%; in assay [13] it was 99.9%; in [14], 104%; in [15] it was 103%; in assay [16] it was 104%; in assay [17] it was 108%.

For the compound `Cc1c2c(nn1C(=O)c1nn(-c3ccc(Cl)cc3)cc1O)-c1ccccc1CC2`, the growth in assay [1] was 16.6%; in [2] it was 22%; in assay [3], 23.7%; in assay [4], 9.48% (active); in assay [5], -8.04% (active); in assay [6] it was 21.8%. Moreover, the growth is 21.1% in assay [7]; -4.51% (active) in assay [8]; 24.1% in assay [9]; -11.5% (active) in assay [10]; 38.1% in assay [11]; 31.8% in [12]. The growth in assay [13] is 33.9%; in [14], -15.1% (active); in [15], 9.85% (active); in [16], -1.88% (active); in [17], 27.2%.

Regarding `O=[N+]([O-])c1ccc(/C(=C/c2ccccc2)[n+]2ccccc2)cc1`, the growth in assay [1] is 113%; in assay [2], 105%; in [3] it was 110%; in assay [4] it was 103%; in assay [6], 99.7%; in assay [7] it was 104%. Also, the growth in assay [8] is 114%; in [9] it was 127%; in [10], 91.9%; in [19] it was 125%; in assay [11], 111%; in assay [12], 105%. Moreover, the growth in assay [13] is 128%; in [14], 102%; in assay [15], 107%; in assay [16] it was 101%; in assay [17], 114%.

Take `Nc1nc(Cn2c(-c3nonc3N)nc3ccccc32)nc(N2CCCCC2)n1`: the growth in assay [1] is 90.5%; in assay [2] it was 94.4%; in [3] it was 91.7%; in assay [4], 99.4%; in [5], 71.7%; in [6], 93.1%. Besides, the growth in assay [7] is 92%; in assay [8], 94.4%; in assay [9] it was 99%; in assay [10], 49.3%; in assay [11], 84.8%; in assay [12], 87.7%. The growth in [13] was 95.6%; in assay [14], 96.7%; in assay [15], 101%; in assay [16], 93.1%; in assay [17], 98.4%.

As for `CC(=O)Nc1ccc(S(=O)(=O)N/N=C(\C)c2ccc(C)cc2C)cc1`, the growth is 105% in [1]; 107% in assay [2]; 100% in [3]; 106% in [4]; 91.1% in assay [5]; 99.9% in assay [6]. The growth is 105% in [7]; 103% in assay [8]; 112% in [9]; 94.9% in [10]; 113% in [11]; 129% in assay [12]. The growth in assay [13] was 104%; in [15], 98.3%; in assay [16] it was 95.1%; in [17], 106%.

Turning to `Nc1ccc(CC[C@H]2CCC/C=C/[C@@H]3C[C@H](O)C[C@H]3[C@H](O)/C=C/C(=O)O2)cc1`, the growth is -22.7% (active) in assay [1]; 5.2% (active) in [2]; 14.2% in assay [3]; 10.5% in [4]; -46.6% (active) in assay [5]; 11.9% in assay [6]. For the same compound, the growth is 16.2% in assay [9]; 11.4% in assay [10]; -14% (active) in assay [19]; -80.5% (active) in assay [11]; -36.3% (active) in assay [12]; 10.2% in assay [13]. In addition, the growth in assay [14] is 13%; in assay [15], 25.3%; in assay [16] it was 4.74% (active); in assay [17], 3.35% (active).

As for `COC(=O)c1c[nH]c2cc(OC(C)C)c(OC(C)C)cc2c1=O`, the growth in assay [1] was 97.6%; in [2] it was 92.9%; in assay [3], 37.9%; in assay [18], 80.5%; in [5] it was 94.3%; in [6], 61.8%. In addition, the growth is 110% in assay [7]; 108% in assay [8]; 110% in assay [9]; 98.9% in assay [10]; 125% in assay [19]; 109% in assay [11]. In addition, the growth in [12] was 94.7%; in [13], 104%; in assay [14], 105%; in assay [15], 91%; in assay [16], 87.6%; in assay [17], 108%.

In the case of `COc1ccc(N(C)c2ncnc3occ(C)c23)cc1`, the growth in [1] was 6.05% (active); in assay [2] it was 27.5%; in [3], 34.6%; in assay [4], 2.75% (active); in [5], -37.7% (active); in [6], 15%. The growth in assay [7] is 17.8%; in assay [8], -62.4% (active); in assay [9], -40.2% (active); in assay [10], 1.42% (active); in [11], -3.09% (active); in assay [12], 14.4%. Further, the growth in [13] was 18%; in assay [14], -8.16% (active); in [15], -20.4% (active); in assay [16], 66.8%; in assay [17], 0.316% (active).
